The sample as a whole holds a higher share of hits than the screen did.
HT1080 IDH1KD tx – qHTS for induction of synthetic lethality in tumor cells producing 2HG: qHTS for the HT-1080-IDH1KD cell line; HT-1080 IDH1 knockdown viability, ATP luminescence, 48 h; Potency, µM (highest dose often 46.1 µM), for the others: at the highest dose activity, negative = toxicity, most hits filed as cytotoxic; actives 2% (n = 360,000); AID 686971, 2013;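 note: potency is the fitted concentration of half-maximal effect; 0% = DMSO wells and -100% = cell-free medium wells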
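Viability of IDH1-knockdown HT-1080 fibrosarcoma cells was assessed by CellTiter-Glo after 48 h at 37 °C with titrated compound; concentration-effect curves were classified by fit quality and response size.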
TDP1 cell CPT – qHTS for Inhibitors of human tyrosyl-DNA phosphodiesterase 1 (TDP1): qHTS in cells in presence of CPT; chicken DT40 Tdp1-/-;hTDP1 cells + 20 nM CPT, ATP luminescence, 48 h; Potency, µM (highest dose often 46.2 µM), for the others: top-dose activity change, negative = growth inhibition, hits mostly inhibitors; actives 12% (n = 420,000); note: potency is the fitted concentration of half-maximal effect; nearly all actives have a fitted effect of over 55% in size
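Chicken DT40 Tdp1-/- cells complemented with human TDP1, 400 cells/well, exposed to compounds plus 20 nM camptothecin for at least 48 h at 37 C; viability read as ATP content by CellTiter-Glo luminescence.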
12-LOX inh – Primary qHTS assay for inhibitors of human arachidonate 12S-lipoxygenase (ALOX12): Round 2. Potency, µM (highest dose often 108 µM), for the others: at the top dose activity change, negative = inhibition, most hits filed as inhibitors. Polyunsaturated fatty acid lipoxygenase ALOX12 (Homo sapiens), P18054. AID 1671190, 2021. actives 1.1% (n = 580,000). purified 12hLO, xylenol orange hydroperoxide absorbance; note: potency is the fitted concentration of half-maximal effect
Target sequence (P18054 whole entry, looked up): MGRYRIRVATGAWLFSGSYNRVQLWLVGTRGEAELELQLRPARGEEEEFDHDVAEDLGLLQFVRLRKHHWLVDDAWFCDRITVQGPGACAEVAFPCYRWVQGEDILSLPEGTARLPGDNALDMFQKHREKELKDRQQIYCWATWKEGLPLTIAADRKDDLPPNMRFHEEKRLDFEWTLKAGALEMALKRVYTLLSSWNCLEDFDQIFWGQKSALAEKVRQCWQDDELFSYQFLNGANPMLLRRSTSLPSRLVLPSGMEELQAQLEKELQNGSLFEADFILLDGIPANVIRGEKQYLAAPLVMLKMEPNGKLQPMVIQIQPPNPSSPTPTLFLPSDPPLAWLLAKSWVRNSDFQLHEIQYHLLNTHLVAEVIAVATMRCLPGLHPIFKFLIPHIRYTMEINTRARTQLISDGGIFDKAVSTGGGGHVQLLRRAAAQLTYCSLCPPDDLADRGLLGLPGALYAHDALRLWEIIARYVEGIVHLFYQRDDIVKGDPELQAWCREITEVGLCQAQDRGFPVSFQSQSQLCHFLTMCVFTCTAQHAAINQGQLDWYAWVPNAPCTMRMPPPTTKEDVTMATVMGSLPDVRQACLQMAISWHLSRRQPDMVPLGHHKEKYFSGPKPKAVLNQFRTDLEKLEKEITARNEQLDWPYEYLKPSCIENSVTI
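Hydroperoxide product was detected by ferrous iron/xylenol orange as the 573 to 405 nm absorbance ratio. Arachidonic acid at 40 uM (final) was turned over for 30 min at room temperature by 150 nM human 12hLO, pH 7.0 Hepes buffer, after 15 min compound preincubation.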
HT1080-NT tox – qHTS for induction of synthetic lethality in tumor cells producing 2HG: qHTS for the HT-1080-NT fibrosarcoma cell line; HT-1080-NT fibrosarcoma viability, CellTiter-Glo ATP luminescence, 48 h; Potency, µM (highest dose often 46.1 µM), for inactives: at the highest dose activity, negative = less viability, usual class: cytotoxic; actives 1.6% (n = 360,000); AID 686970, 2013;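 note: NT is the 2HG producing partner of a matched IDH1 knockdown line; potency is the fitted concentration of half-maximal effect; 0% = DMSO-treated cells and -100% = media-only wells without cells; nearly all actives have a fitted effect of over 55% in size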
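Compounds were tested in concentration-response format on HT-1080-NT cells for 48 hours at 37 degrees C. Cell viability came from CellTiter-Glo luminescence; curves were classified by r2, response magnitude and activity.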
TDP1 cell noCPT – qHTS for Inhibitors of human tyrosyl-DNA phosphodiesterase 1 (TDP1): qHTS in cells in absence of CPT; Potency, µM (doses to about 46.2 µM), for the others: top-dose activity change, negative = growth inhibition, most hits filed as inhibitors; actives 15% (n = 420,000); DT40 Tdp1-/- hTDP1 cells, no CPT, ATP luminescence, 48 h; AID 686978, 2013; note: potency is the fitted concentration of half-maximal effect; nearly all actives have a fitted effect of over 55% in size
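Readout: luminescence from CellTiter-Glo after 30 min in the dark at RT. Cells: DT40 Tdp1-/- with stable hTDP1, 400/well. Exposure: compounds alone, ≥48 hr, 37 °C.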
IL1B secr inh – qHTS for Inhibitors of Inflammasome Signaling: IL-1-beta AlphaLISA Primary Screen | THP-1 LPS/ATP IL-1B secretion, AlphaLISA, 16 h; hits give low values | activity change, % at 57.5 µM | actives 4.7% (n = 360,000); in the data active = activity change below about -50%; inconclusive = mostly about -30% to -49%
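THP-1 cells pretreated 1 hr with compounds (up to 57.5 uM final), then stimulated with LPS (250 ng/mL final) plus ATP (1.25 mM final); secreted IL-1B measured by AlphaLISA after 16 hr, decreased signal indicating inhibition.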
Active calls of the source: *; [ ] = dose if it differs, or a comment. Unless noted, calls come from the whole dose curve; as a rule, active = well fitted curve in the direction sought with a large enough effect; inconclusive = small, poorly fitted or top-dose-only effect, or another doubt; inactive = no such curve, though single readings can be large; an effect the other way counts as inactive or inconclusive. Unless noted, % is set by controls: 0 for no effect and ±100 for the full control effect.

What do the screens show for `Cc1ccc2onc(CC(=O)N3CCN(c4ccc(F)cc4)CC3)c2c1`?
TDP1 cell CPT: 15µM*; 12-LOX inh: -17%; TDP1 cell noCPT: inconclusive

How did COc1ccccc1NS(=O)(=O)c1cc(NC(=O)c2cc[n+]([O-])cc2)ccc1N1CCCC1 do in these assays?
HT1080 IDH1KD tx: -1%; TDP1 cell CPT: inconclusive; 12-LOX inh: inconclusive; HT1080-NT tox: -1%; TDP1 cell noCPT: inconclusive; IL1B secr inh: -7

How did CCN(CC)C(=O)C1CCCN(C(=O)c2ccc3nc(-c4cccc(OC)c4)oc3c2)C1 (stereo not drawn) do in these assays?
HT1080 IDH1KD tx: -2%; TDP1 cell CPT: 23µM*; 12-LOX inh: 8%; HT1080-NT tox: 1%; TDP1 cell noCPT: 12µM*; IL1B secr inh: -7

Results for O=C(Nc1cccc(S(=O)(=O)N2CCCCC2)c1)C1CC(=O)N(C2CCCC2)C1 (stereo not drawn) ?
12-LOX inh: 2%

How did CC1=C(C(=O)Nc2ccccc2)C(c2cccs2)n2nc(SCc3ccccc3F)nc2N1 (stereo not drawn) do in these assays?
TDP1 cell CPT: -26%; 12-LOX inh: -19%; TDP1 cell noCPT: -27%

Results for COc1cc(/C=C2\C(C)=C(C#N)c3nc(N)c(C#N)c(C)c32)ccc1OCC(=O)O ?
HT1080 IDH1KD tx: 0%; TDP1 cell CPT: 23µM*; 12-LOX inh: inconclusive; HT1080-NT tox: 12%; TDP1 cell noCPT: inconclusive; IL1B secr inh: 0

How did COc1ccccc1-c1nnc2sc(COc3ccc(Cl)cc3Cl)nn12 do in these assays?
HT1080 IDH1KD tx: -2%; TDP1 cell CPT: inconclusive; 12-LOX inh: -18%; HT1080-NT tox: -7%; TDP1 cell noCPT: inconclusive; IL1B secr inh: -76*

What do the screens show for `Brc1ccc(-c2noc(Cc3ccccc3)n2)o1`?
12-LOX inh: 18%

Results for CCCn1nc(C(=O)OCc2ccc(C#N)cc2)c2ccccc2c1=O ?
12-LOX inh: -45%

Results for Cc1cc(C)cc(NC(=O)CC(C)n2nc(C)cc2C)c1 (stereo not drawn) ?
TDP1 cell CPT: 21µM*; 12-LOX inh: -12%; TDP1 cell noCPT: inconclusive

Results for CS(=O)(=O)Nc1ccc(C2=NN(C(=O)c3ccco3)C(c3ccc(F)cc3)C2)cc1 (stereo not drawn) ?
HT1080 IDH1KD tx: -30%; TDP1 cell CPT: -30%; 12-LOX inh: -16%; HT1080-NT tox: -22%; TDP1 cell noCPT: 16µM*; IL1B secr inh: -79*

What do the screens show for `COc1ccc(NC2=C(Cl)C(=O)N(c3ccccc3)C2=O)c(OC)c1`?
HT1080 IDH1KD tx: 6%; TDP1 cell CPT: 18µM*; 12-LOX inh: -9%; HT1080-NT tox: 12%; TDP1 cell noCPT: 8%; IL1B secr inh: -22

What do the screens show for `COc1ccc2c(c1)-c1nc(NC(=O)c3ccco3)sc1CC2`?
HT1080 IDH1KD tx: 9%; TDP1 cell CPT: inconclusive; 12-LOX inh: inconclusive; HT1080-NT tox: 10%; TDP1 cell noCPT: 15µM*; IL1B secr inh: -6

Results for Cc1ccc(-c2noc(-c3cc4cc(Cl)ccc4oc3=O)n2)cc1 ?
12-LOX inh: -16%

Results for CC(CC(=O)Nc1cccc(O)c1)(C(=O)O)c1ccccc1 (stereo not drawn) ?
12-LOX inh: 8%

What do the screens show for `COc1ccc(/C=C/c2nnc(NC(=O)CSc3ccc(Cl)cc3)s2)cc1`?
HT1080 IDH1KD tx: -11%; TDP1 cell CPT: 6.5µM*; 12-LOX inh: 11%; HT1080-NT tox: 0%; TDP1 cell noCPT: 16µM*; IL1B secr inh: 7

How did O=C(N[C@H]1CCN2C(=O)N(c3ccc(F)c(Cl)c3)C(=O)[C@@H]2C1)c1ccncc1 do in these assays?
12-LOX inh: 9%[176 µM]

How did COc1ccc(C(=O)N(c2ccc(OC)cc2)S(=O)(=O)c2cccs2)cc1 do in these assays?
HT1080 IDH1KD tx: 0%; TDP1 cell CPT: inconclusive; 12-LOX inh: -7%; HT1080-NT tox: -1%; TDP1 cell noCPT: inconclusive; IL1B secr inh: 25

How did CCOc1ccc(CCNC(=O)c2ccc3ccccc3n2)cc1OCC do in these assays?
HT1080 IDH1KD tx: -7%; TDP1 cell CPT: 18µM*; 12-LOX inh: 80%; HT1080-NT tox: -26%; TDP1 cell noCPT: 8.2µM*; IL1B secr inh: 11

How did CCOC(=O)C1=C(CNc2ccc(C)cc2)NC(=O)NC1c1ccccc1 (stereo not drawn) do in these assays?
12-LOX inh: -5%

Results for O=C(c1ccc2ncsc2c1)N1CCN(c2cccc(C(F)(F)F)c2)CC1 ?
HT1080 IDH1KD tx: 8.2µM*; TDP1 cell CPT: 2.9µM*; 12-LOX inh: -24%; HT1080-NT tox: 8.2µM*; TDP1 cell noCPT: 1.5µM*; IL1B secr inh: 17

What do the screens show for `O=C(Nc1nc2ccc(F)cc2s1)c1nc(S(=O)(=O)Cc2ccccc2F)ncc1Cl`?
TDP1 cell CPT: 3.3µM*; 12-LOX inh: -20%; TDP1 cell noCPT: 2.6µM*

How did O=S1(=O)CCOC[C@H](CC2CCCCC2)N1Cc1ccc(Cl)cc1 do in these assays?
HT1080 IDH1KD tx: -1%; TDP1 cell CPT: 2.8µM*; 12-LOX inh: 12%; HT1080-NT tox: -3%; TDP1 cell noCPT: 3.5µM*; IL1B secr inh: 11

What do the screens show for `CCCOc1ccc(F)cc1-c1cc(C(=O)Nc2cc(OC)ccc2OC)[nH]n1`?
HT1080 IDH1KD tx: -17%; TDP1 cell CPT: -21%; 12-LOX inh: -8%; HT1080-NT tox: inconclusive; TDP1 cell noCPT: -11%; IL1B secr inh: 9

How did COc1cc(NC(=O)c2cccc(N3C(=O)C(C)(C)CS3(=O)=O)c2)cc(OC)c1OC do in these assays?
12-LOX inh: 27%

Screens (PubChem BioAssay)
